Assay outcomes from PubChem.
Only some compounds are listed: those with a hit (about 2.6% of all), similar ones and a draw of the others.
APOBEC3A inh = APOBEC3A ssDNA deaminase inhibitors, primary screen, selectivity assay for APOBEC3G inhibitor project, biochemical, FAM/TAMRA oligo cleavage fluorescence; DNA dC->dU-editing enzyme APOBEC-3A (Homo sapiens), P31941; recombinant A3A, FAM/TAMRA ssDNA deamination fluorescence; inhibition, % at 20 µM; 330,000 compounds, 0.41% hits; AID 493011, 2011;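 active = at least 40% inhibition at 20 µM here, with at most 30% in a related deaminase screen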;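 also: plate controls were A3A with DMSO for no effect and wells lacking A3A enzyme for full effect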
PABP polyA inh = PABP poly(A) RNA binding inhibitors, primary screen, biochemical, fluorescence polarization, uHTS | 290,000 compounds, 1% hits | calls only at 35 µM | AID 2014, 2009;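 also: calls also rest on retests at 20 µM and on dose response follow-up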
eIF4H inh = human eIF4H binding inhibitors, primary screen, translation initiation inhibitor project, biochemical, uHTS, fluorescence polarization. inhibition, % at 35 µM. 290,000 compounds, 0.94% hits. eIF4H fluorescence polarization binding assay. AID 2012, 2009;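 also: calls also rest on retests at 20 µM and on dose response follow-up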
APOBEC3G inh = APOBEC3G DNA deaminase inhibitors, primary screen, biochemical, fluorescence, single-stranded DNA substrate, uHTS | DNA dC->dU-editing enzyme APOBEC-3G (Homo sapiens), Q9HC16 | 330,000 compounds, 0.28% hits | recombinant A3G, ssDNA deamination FAM/TAMRA fluorescence | AID 493012, 2011 | inhibition, % at 20 µM;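 active = inhibition of at least 40% at 20 µM, with no more than 30% in the related APOBEC3A deaminase screen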;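 also: plate controls were DMSO wells with A3G for no effect and wells lacking A3G enzyme for full effect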
MLLE-PAM2 inh = inhibitors of PABP1 MLLE–PAM2 peptide binding, primary screen, biochemical, fluorescence polarization, FITC-PAM2, GST-MLLE; Polyadenylate-binding protein 1 (Homo sapiens), P11940; inhibition, % at 20 µM; 360,000 compounds, 0.36% hits; AID 588489, 2011; in the data active = inhibition above about 35%, passing the limit was not always enough;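 also: plate controls were DMSO wells with GST-MLLE for no effect and wells lacking GST-MLLE protein for full effect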
PHOSPHO1 inh = PubChem AID 1565; inhibition, % at 13.3 µM; Phosphoethanolamine/phosphocholine phosphatase (Homo sapiens), Q8TCT1; 290,000 compounds, 1.1% hits; recombinant PHOSPHO1, absorbance phosphatase assay; in the data active = inhibition above about 60%
Target sequence (Q8TCT1 whole entry, looked up): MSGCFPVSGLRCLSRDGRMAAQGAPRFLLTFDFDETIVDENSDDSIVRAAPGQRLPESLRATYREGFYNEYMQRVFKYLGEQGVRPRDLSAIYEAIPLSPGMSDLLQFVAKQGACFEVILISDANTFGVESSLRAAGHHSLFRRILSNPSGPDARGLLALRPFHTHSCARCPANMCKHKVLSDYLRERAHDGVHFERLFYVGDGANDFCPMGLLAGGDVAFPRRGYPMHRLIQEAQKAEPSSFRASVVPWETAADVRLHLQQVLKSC
A3A conf = APOBEC3A deaminase inhibitors, retest, confirmation, selectivity assay for APOBEC3G inhibitor project, biochemical, single concentration, fluorescence readout; recombinant A3A, ssDNA deaminase UDG fluorescence assay; 1,400 compounds, 63% hits; shares compounds with APOBEC3A inh; inhibition, % at 20 µM;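 active = inhibition reaching a set limit, 80% of the first screen's cutoff, at 20 µM in any replicate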;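 also: plate controls were DMSO wells with A3A for no effect and wells lacking A3A enzyme for full effect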
UDG ctr A3A = E. coli UDG inhibitors, confirmation, counter-screen for APOBEC3A inhibitor project, biochemical, single concentration, fluorescence, FAM/TAMRA oligo | shares compounds with APOBEC3A inh | UDG counterscreen, FAM/TAMRA uracil oligo fluorescence | inhibition, % at 20 µM | 1,000 tested, under 10 active
* hit, by the source's call; i = inactive; . = no result shown; + = active, no number. Unless noted, no rule for the calls is given here.

SMILES	APOBEC3A inh	PABP polyA inh	eIF4H inh	APOBEC3G inh	MLLE-PAM2 inh	PHOSPHO1 inh	A3A conf	UDG ctr A3A
c1ccc2[nH]c(CN3CCOCC3)nc2c1	-5	i	-7	-11	-2	17	.	.
Cc1cc(C=O)c(C)n1-c1cc(C(=O)O)cc(C(=O)O)c1	64*	i	90	21	3	44	64*	2
O=C(Cn1c(=O)n(Cc2ccco2)c(=O)c2c3c(sc21)CCCCC3)Nc1ccccc1	49*	+	78*	20	6	38	55*	.
Cc1ccc(-c2c(C#N)c(N)nc3c2CCCC3)o1	0	i	60	-6	8	-8	.	.
O=C(CN1C(=O)S/C(=C/c2cccn2-c2ccc(O)cc2)C1=O)N1CCCC1	-2	i	-2	-4	0	30	.	.
CCn1c(=O)c(=O)[nH]c2cc(C(=O)NC(C)c3ccc(S(N)(=O)=O)cc3)ccc21 (stereo not given)	-4	i	-2	13	17	-4	.	.
Cc1ccc(CN2Cc3cccc4c3[C@@H](CC2=O)[C@H](O)[C@H](O)C4)cc1	-4	.	.	-12	1	.	.	.
Cc1c(C)c2c(OCC(=O)NCC3CCC(C(=O)O)CC3)cc3c(c2oc1=O)CCC(C)(C)O3 (stereo not given)	.	.	.	.	-7	.	.	.
COc1ccc(OC)c(NC(=O)CN2CCc3ccccc3C2)c1	2	i	95	-10	-2	27	.	.
O=[N+]([O-])c1ccccc1/C=C/C=N/Nc1nc(N2CCCCC2)nc(N2CCCCC2)n1	78*	i	6	16	-148	2	81*	-2
Cc1cc(C)n(CCNC(=O)[C@H]2O[C@@H](n3ccc(=O)[nH]c3=O)[C@H](O)[C@@H]2O)n1	.	.	.	.	10	.	.	.
CCN1/C(=C/c2cc[n+](CCCS(=O)(=O)[O-])c3ccccc23)Sc2ccccc21	76*	i	97*	20	-162	-2	69*	-1
Cc1[nH]c(=O)[nH]c(=O)c1S(=O)(=O)N1CCCC(C(=O)N2CCN(c3cccc(C(F)(F)F)c3)CC2)C1 (stereo not given)	-2	i	4	-9	8	-3	.	.
C[n+]1ccccc1/C=C/c1ccccc1Cl	81*	+	79*	14	-94	-75	67*	-3
CN(C)CCN1C(=O)C(=O)/C(=C(/O)c2ccccc2)C1c1ccccc1F (stereo not given)	72*	i	-7	-4	-5	-9	-5	1
S=c1[nH]nc(-c2ccccn2)n1/N=C/c1ccco1	1	i	0	-3	-70	-113	.	.
COc1ccccc1OCC(=O)N1CCN(S(=O)(=O)c2ccc(Cl)cc2)CC1	53*	.	.	5	-56	.	1	.
C=CCn1c(CCCNC(=O)CCC)nc2ccccc21	47*	i	5	-1	13	-16	-3	0
CCN(CC)CCNC(=O)c1ccc(NC(=O)C2CCN(c3ncnc4sc(C)c(C)c34)CC2)cc1	44*	i	-4	16	-129	-41	57*	.
Cc1ccc2nc3c(nc2c1C)C(O)=C3O	65*	i	5	-4	23	27	7	8
Cc1ccc(NC(=O)COC(=O)CCc2c[nH]c(=O)[nH]2)cc1	-3	i	7	-6	87	21	.	.
CCCn1c2c(c(=N)c3c1CCC3)CCC2	71*	.	.	27	-137	-38	75*	3
Cc1cc(NC(=O)c2ccccc2C)ccc1NC(=O)c1ccccc1Cl	0	i	-7	-1	5	-13	.	.
CCN1C(=NCCc2cccs2)N[C@@H](c2cccs2)C(C(=O)OC)=C1C	53*	+	0	6	-117	-103	66*	-2
CCn1c(=O)c(C(=O)CN2CCN(S(=O)(=O)c3ccc(C)cc3C)CC2)c(N)n(Cc2ccccc2)c1=O	44*	i	-11	7	-90	-19	2	.
SMILES	APOBEC3A inh	PABP polyA inh	eIF4H inh	APOBEC3G inh	MLLE-PAM2 inh	PHOSPHO1 inh	A3A conf	UDG ctr A3A
CC1(C)Oc2ccc3ccc(=O)oc3c2-c2cn[nH]c21	59*	i	4	24	-135	14	65*	5
CS(=O)(=O)c1ccc2sc(NC(=O)c3cc4ccccc4o3)nc2c1	53*	i	-6	27	-87	13	24	.
O=C(O)c1nsc(Cl)c1Cl	99*	i	0	-4	-4	13	-1	-3
CCOc1ncccc1C(=O)OCC(=O)N(CC)c1ccccc1	74*	i	-4	-6	-6	8	-1	2
CC(C)CNC(=O)COC(=O)c1ccc2c(c1)C(=O)N(Cc1ccco1)C2=O	1	i	18	-8	-1	23	.	.
COc1cc(/C=C(/C#N)C(=O)NCCCc2ccccc2)ccc1OCC(=O)O	40*	i	0	11	-127	-36	67*	1
CCC(=O)N1CCC1(C)C(=O)Nc1ccc(C)c(C)c1 (stereo not given)	.	.	.	.	3	.	.	.
CCOc1ccc(NC(=O)c2cc3ccccc3cc2O)cc1	63*	+	98*	13	15	15	52*	-3
FC(F)(F)c1cccc(Cn2c3[n+](c4ccc(C(F)(F)F)cc42)CCCCC3)c1	49*	i	-6	21	-114	-137	75*	4
N#C/C(=C\c1ccc(-c2ccc([N+](=O)[O-])cc2Br)o1)C(=O)N1CCN(c2ccccc2)CC1	48*	i	6	2	-120	11	11	.
COC(=O)C1=C(C)N(CC2CC2)C(=NCc2cccc(C(F)(F)F)c2)N[C@H]1c1ccccc1	38	.	.	19	-72	.	.	.
COCc1cc(C)nc(SCC(=O)Oc2ccccc2)c1C#N	-3	i	8	-1	4	-8	.	.
NC(=O)c1oc2ccc(Cl)cc2c1N	-1	i	-7	-3	7	26	.	.
